Source: PubChem BioAssay (Tox21)
Calls of active or inactive are those of the source. The call rests on the fitted dose curve; in most records, active means well fitted activation curve with a large enough effect in the repeat runs; inconclusive means weak or mixed curves; inactive means flat fitted curve, though single readings scatter.

Molecular target: KiSS-1 receptor (Homo sapiens) (UniProt Q969F8)
Assay: Human kisspeptin (KISS1R) small molecule agonists, calcium flux assay in KISS1R-HEK293 cells (AID 1920064)
Details: KISS1R-HEK293, calcium flux fluorescence, agonist; series mostly up to 76.8 µM; activation: at the top concentration
Description: National Center for Advancing Translational Sciences [NCATS]
Division of Preclinical Innovation [DPI]
U.S. Environmental Protection Agency [EPA]
National Institutes of Environmental Health Sciences [NIEHS]
National Toxicology Program [NTP]
U.S. Food and Drug Administration [FDA]
Kisspeptin and its receptor KISS1R play key roles in mammalian reproduction due to their involvement in the onset of puberty and control of the hypothalamic-pituitary-gonadal axis such as regulates GnRH release from the hypothalamus. The kisspeptin/KISS1R system also plays a direct role in peripheral organs (including the ovary, testis, uterus, and placenta) and is implicated in reproductive diseases such as miscarriage and polycystic ovary syndrome (PCOS). Abnormal KISS1R activity is associated with abnormal puberty, infertility, endometriosis, and hormone-dependent tumors. The KISS1 receptor (KISS1R, also called GPR54), a G-protein-coupled receptor (GPCR), acts (through phospholipase C) to increase intracellular inositol trisphosphate and then release intracellular calcium stores. Cell-based KISS1R-HEK293 assay is using HEK293 cells that have been genetically engineered to express the human KISS1R, which activity can be measured by calcium signaling. A compound/drug can activate (agonist) KISS1R that can be monitored by levels of intracellular calcium.
KISS1R-HEK293 cells developed by Codex Corp contain human KISS1R gene, which was stably integrated into HEK 293 cells. The compound activation can be detected by fluorescence intensity via calcium flux assay. This cell line has been used to screen the Tox21 10K compound library to identify agonists of KISS1R.
KISS1R-Hek293 cells were dispensed at 1500 cells/4uL/well in 1536-well black wall/clear bottom plates using a multidrop dispenser. After the assay plates were incubated at a 37 C/5% CO2 incubator for 18 hours, 4 microL of Calcium Dye Solution was added to each well. The plates were incubated at 37 C for 1 hour. And then 23 nL of compounds dissolved in DMSO, positive controls, or DMSO only was transferred to the assay plate by a pin tool station. The fluorescence intensity in the plates was measured using FDSS 7000EX kinetic plate reader with a filter set of Ex/Em=480/540 for 3 min at 1 sec intervals. Each test compound was measured at 15 concentrations and in triplicates.
On the % scale 0 is the no-effect control and ±100 the full control effect.

Chain of KiSS-1 receptor (Homo sapiens) (Q969F8 whole entry, looked up): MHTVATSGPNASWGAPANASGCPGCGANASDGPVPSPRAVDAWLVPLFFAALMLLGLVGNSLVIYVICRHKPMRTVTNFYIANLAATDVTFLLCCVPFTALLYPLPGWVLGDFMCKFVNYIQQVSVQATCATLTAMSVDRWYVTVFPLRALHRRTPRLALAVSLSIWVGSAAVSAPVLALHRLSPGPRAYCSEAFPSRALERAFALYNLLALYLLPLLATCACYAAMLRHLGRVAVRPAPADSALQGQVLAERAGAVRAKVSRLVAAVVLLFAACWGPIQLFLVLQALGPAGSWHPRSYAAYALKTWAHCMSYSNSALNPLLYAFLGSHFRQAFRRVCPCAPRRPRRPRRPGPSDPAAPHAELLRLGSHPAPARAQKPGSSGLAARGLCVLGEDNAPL

Row | SMILES | activation | Potency
1 | c1ccc2cnccc2c1 | 3.84% (inactive) | –
2 | CC(C)(CCl)c1ccccc1 | 1.44% (inactive) | –
3 | C1=CCC2CC=CC2C1 (stereo not given) | -1.05% (inactive) | –
4 | CCCCOCCCC | -2.2% (inactive) | –
5 | COc1ccccc1C=O | -4.9% (inactive) | –
6 | CC(C)(C)NCC(O)c1ccc(O)c(CO)c1 (stereo not given) | – | inactive
7 | C/C=C/C(=O)CCCC | -1.74% (inactive) | –
8 | Nc1ccc([N+](=O)[O-])c(C(F)(F)F)c1 | -3.26% [at 35.3 µM] (inactive) | –
9 | Cc1oncc1C(=O)Nc1ccc(C(F)(F)F)cc1 | – | inactive
10 | NS(=O)(=O)c1ccccc1OC(F)(F)F | -0.824% (inactive) | –
11 | CCCCCCOCCOCCO | – | inactive
12 | O=C(O)[C@@H]1[C@H]2C[C@H]3c4[nH]c5ccccc5c4CCN3C[C@@H]2CC[C@@H]1O | 0.0509% [at 35.3 µM] (inactive) | –
13 | OC/C=C/CO | -0.0844% (inactive) | –
14 | COC(=O)c1cc(Cl)ccc1NS(=O)(=O)C(F)(F)F | -0.591% [at 35.3 µM] (inactive) | –
15 | CC/C=C/CCO | -3.88% (inactive) | –
16 | COC(=O)c1ccc(C)cc1C1=NC(C)(C(C)C)C(=O)N1 (stereo not given) | 0.37% (inactive) | –
17 | COc1cccc(Br)c1 | -2.18% (inactive) | –
18 | O=Cc1ccc(C(=O)O)cc1 | 0.21% (inactive) | –
19 | CC(C)CCCC(C)CCO (stereo not given) | -0.0266% (inactive) | –
20 | CCCCC(CC)COCCC#N (stereo not given) | -3.13% (inactive) | –

Row | SMILES | activation | Potency
21 | Clc1nc(Cl)c(Cl)c(Cl)c1Cl | – | inactive
22 | C=CCCCCCCCCCCC | 3.21% [at 6.97 µM] (inactive) | –
23 | c1ccc2nccnc2c1 | -1.44% (inactive) | –
24 | NC(=O)Nc1ccccc1 | 0.678% (inactive) | –
25 | CC1(C)COCN1 | 5.92% (inactive) | –
26 | O=S(=O)(O)C(F)(F)F | -3.25% (inactive) | –
27 | O=P(O)(O)O | – | inactive
28 | c1ccc(CNc2ncnc3c2ncn3C2CCCCO2)cc1 (stereo not given) | 1.38% (inactive) | –
29 | O=C1C(c2[nH]c3ccc(S(=O)(=O)O)cc3c2O)=Nc2ccc(S(=O)(=O)O)cc21 | 0.566% (inactive) | –
30 | CC1=C(CC(=O)O)c2cc(F)ccc2/C1=C\c1ccc(S(C)=O)cc1 (stereo not given) | – | inactive
31 | C[C@@H]1CC(=O)NN=C1c1ccc(NN=C(C#N)C#N)cc1 | – | inactive
32 | COC(=O)Nc1nc2ccc(Sc3ccccc3)cc2[nH]1 | – | inactive
33 | Cc1cccc(N(C)C(=S)Oc2ccc3ccccc3c2)c1 | – | inactive
34 | CC(=O)CCC(C)C | -4.47% (inactive) | –
35 | CCC(=O)O[C@H]1[C@H](O[C@@H]2[C@@H](C)[C@H](O[C@H]3C[C@@](C)(OC)[C@@H](O)[C@H](C)O3)[C@@H](C)C(=O)O[C@H](CC)[C@@](C)(O)[C@H](O)[C@@H](C)C(=O)[C@H](C)C[C@@]2(C)O)O[C@H](C)C[C@@H]1N(C)C | – | inactive
36 | CN1C(=O)CC(C)(c2ccccc2)C1=O (stereo not given) | -0.645% [at 35.3 µM] (inactive) | –
37 | c1ccc2ncccc2c1 | – | inactive
38 | CCCCCCCCC1CCC(=O)O1 (stereo not given) | 0.0269% (inactive) | –
39 | C=C1C[C@]23C[C@@]1(O)CC[C@H]2[C@@]12C=C[C@H](O)[C@@](C)(C(=O)O1)[C@H]2[C@@H]3C(=O)O | – | inactive
40 | CCOC(=O)C(C)C(C)=O (stereo not given) | -0.975% (inactive) | –
